According to PubChem BioAssay AID1347418 (Sanford-Burnham Center for Chemical Genomics, 2020):
Among all 1,300 compounds or so, about 750 (58%) were called active. This is one part of the list.

Target: Sulfhydryl oxidase 1 (Homo sapiens) (UniProt O00391)
Test: inhibition of human sulfhydryl oxidase QSOX1 – biochemical, ROS-Glo H2O2 luminescence, HTS, primary screen (AID 1347418)
Conditions: recombinant QSOX1, ROS-Glo H2O2 luminescence, at 12.5 µM, hits give high values; active = any value above zero unless noted

Chain of Sulfhydryl oxidase 1 (Homo sapiens) (O00391 whole entry, looked up): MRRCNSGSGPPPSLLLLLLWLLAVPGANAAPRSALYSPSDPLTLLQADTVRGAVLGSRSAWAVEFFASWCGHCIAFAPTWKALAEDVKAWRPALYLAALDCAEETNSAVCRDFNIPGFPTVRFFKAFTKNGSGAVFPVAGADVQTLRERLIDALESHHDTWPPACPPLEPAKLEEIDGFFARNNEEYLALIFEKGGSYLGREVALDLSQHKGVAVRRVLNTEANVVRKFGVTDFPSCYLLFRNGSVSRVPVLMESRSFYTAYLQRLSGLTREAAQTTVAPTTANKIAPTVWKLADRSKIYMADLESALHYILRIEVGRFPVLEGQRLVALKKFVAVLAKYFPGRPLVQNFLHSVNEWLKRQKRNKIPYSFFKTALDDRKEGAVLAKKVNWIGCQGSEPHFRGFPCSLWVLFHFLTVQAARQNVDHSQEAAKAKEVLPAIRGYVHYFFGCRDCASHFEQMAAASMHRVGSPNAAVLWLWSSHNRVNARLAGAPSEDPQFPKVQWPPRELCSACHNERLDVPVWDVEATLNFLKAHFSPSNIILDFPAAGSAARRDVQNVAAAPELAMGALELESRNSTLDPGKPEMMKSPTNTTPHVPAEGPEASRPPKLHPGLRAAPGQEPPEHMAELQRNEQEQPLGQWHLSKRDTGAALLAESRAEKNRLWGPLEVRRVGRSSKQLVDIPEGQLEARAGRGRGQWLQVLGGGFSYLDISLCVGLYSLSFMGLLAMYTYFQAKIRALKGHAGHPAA

| Compound | inhibition |
| --- | --- |
| c1ccc2cc(CC3=NCCN3)ccc2c1 | -1.3% [setting not given] (inactive) |
| c1ccc(C2CC2)c(OCC2=NCCN2)c1 | -2% (inactive) |
| CN1CCC(c2c[nH]c3ccc(O)cc23)CC1 | 26.8% (active) |
| COc1ccc2c(c1)c(CCN1CCOCC1)c(C)n2C(=O)c1cccc(Cl)c1Cl | 1.4% (active) |
| NC1CCc2cc(O)c(O)cc2C1 (stereo not given) | 12.7% (active) |
| CCCN(CCC)[C@@H]1CCc2ccc(O)cc2C1 | 6.3% (active) |
| C=C(C)[C@H]1CN[C@H](C(=O)O)[C@H]1CC(=O)O | -6.1% (inactive) |
| NC(=O)CN1CC(O)CC1=O (stereo not given) | 1.1% [setting not given] (active) |
| O=C1CC[C@@]2(O)C3Cc4ccc(O)c5c4C2(CCN3CC2CC2)[C@H]1O5 (stereo not given in full) | 1.2% [setting not given] (active) |
| c1ccc2c(c1)OCC(C1=NCCN1)O2 (stereo not given) | -2.6% (inactive) |
| NCC(O)c1ccc(O)cc1 (stereo not given) | 6.8% [setting not given] (active) |
| CNCC(O)c1ccc(O)cc1 (stereo not given) | 2.1% [setting not given] (active) |
| C[C@@H](N)Cc1cnc[nH]1 | 11.8% (active) |
| CCCN1CCC[C@@H]2Cc3nc(N)ncc3C[C@H]21 | -0.3% (inactive) |
| CCCCCCC(C)(C)c1ccc([C@@H]2C[C@H](O)CC[C@H]2CCCO)c(O)c1 | 5.1% [setting not given] (active) |
| CC[C@@H](CO)NC(=O)[C@@H]1C=C2c3cccc4c3c(cn4C)C[C@H]2N(C)C1 | 1.6% [setting not given] (active) |
| C[C@]12CCC3C(CC[C@H]4C[C@H](O)CC[C@]34C)C1CC[C@@H]2C(=O)CO (stereo not given in full) | -1.5% (inactive) |
| CNCCc1ccc(O)c(O)c1 | 7.7% (active) |
| OC1CCCCC1N1CCC(c2ccccc2)CC1 (stereo not given) | -0.9% [setting not given] (inactive) |
| CN1C[C@H](CNC(=O)OCc2ccccc2)C[C@@H]2c3cccc4c3c(cn4C)C[C@H]21 | 10.7% [setting not given] (active) |

| Compound | inhibition |
| --- | --- |
| Cn1c(CCCC(=O)O)nc2cc(N(CCCl)CCCl)ccc21 | 33.3% (active) |
| NC(CCP(=O)(O)O)C(=O)O (stereo not given) | 2.8% (active) |
| COc1ccc(CNC(=O)/C=C/c2ccc3[nH]cc(CCN(C)C)c3c2)cc1 | 1.8% [setting not given] (active) |
| N[C@@]1(C(=O)O)CC[C@@H](C(=O)O)C1 | -1.7% (inactive) |
| CC[C@@H](CO)NC(=O)[C@@H]1C=C2c3cccc4[nH]cc(c34)C[C@H]2N(C)C1 | 6.3% [setting not given] (active) |
| CCN1C[C@@]2(COC)C3[C@@H](OC)C4[C@@H]1C3([C@@H]1C[C@@]3(O)[C@H](OC(=O)c5ccccc5)[C@@H]1[C@]4(OC(C)=O)[C@@H](O)[C@@H]3OC)[C@H](OC)C[C@H]2O | 2.6% (active) |
| O=C(O)c1cc[c]([Hg][Cl])cc1 | -7.7% (inactive) |
| Fc1ccc(C(OCCN2CCN(CCCc3ccccc3)CC2)c2ccc(F)cc2)cc1 | 6.5% (active) |
| Cc1c2ccncc2c(C)c2c1[nH]c1ccccc12 | 29% [setting not given] (active) |
| C=C(C)[C@H]1Cc2c(ccc3c2O[C@@H]2COc4cc(OC)c(OC)cc4[C@@H]2C3=O)O1 | 8.2% [setting not given] (active) |
| C=CCN1CC[C@]23c4c5ccc(O)c4O[C@H]2/C(=N/NC(=O)c2ccccc2)CC[C@@]3(O)[C@H]1C5 | -0.4% [setting not given] (inactive) |
| C#CCOC(=O)C1=CCCN(C)C1 | -6.3% (inactive) |
| O=[N+]([O-])c1cc(O)c(O)c([N+](=O)[O-])c1 | 13% (active) |
| CC(C)(C)NCC(O)c1ccccc1Cl (stereo not given) | -0.6% (inactive) |
| CCCn1c(C)c(C(=O)c2ccc3ccccc3c2)c2ccccc21 | 3.4% [setting not given] (active) |
| CCCN1CCC[C@@H](c2cccc(O)c2)C1 | -1.9% (inactive) |
| COC(=O)C1=CCCN(C)C1 | 0.8% [setting not given] (active) |
| CC(C)c1cccc(C(C)C)c1O | 0.9% (active) |
| CCNC(=O)[C@H]1O[C@@H](n2cnc3c(N)ncnc32)C(O)[C@H]1O (stereo not given in full) | 3.3% (active) |
| N=C(N)c1ccc(CS(=O)(=O)F)cc1 | -0.1% (inactive) |

| Compound | inhibition |
| --- | --- |
| O=C1CCCN1CC#CCN1CCCC1 | -8.1% [setting not given] (inactive) |
| CN1CC[C@@]2(C)c3cc(OC(=O)Nc4ccccc4)ccc3N(C)[C@@H]12 | 8.3% (active) |
| CC[C@@H](C(N)=O)N1CCCC1=O | -2.6% [setting not given] (inactive) |
| CCCN1CCC[C@@H]2Cc3[nH]ncc3C[C@H]21 | -2.4% (inactive) |
| CCCCc1ccc(C(=O)O)nc1 | -1.9% (inactive) |
| CNCCc1c[nH]c2ccc(O)cc12 | 9.6% [setting not given] (active) |
| Oc1ccc2c3c1O[C@H]1c4oc5ccccc5c4C[C@@]4(O)C(C2)N(CC2CC2)CCC314 (stereo not given in full) | 1.7% [setting not given] (active) |
| COc1ccc2c(c1O)-c1cccc3c1[C@@H](C2)N(C)CC3 | 3.5% (active) |
| NC(N)=Nc1ccc2[nH]c3c(c2c1)C[C@@]1(O)[C@H]2Cc4ccc(O)c5c4[C@@]1(CCN2CC1CC1)[C@H]3O5 | 7.1% [setting not given] (active) |
| CNc1ccc2oc(C[C@H]3O[C@@]4(CC[C@H]3C)O[C@H]([C@H](C)C(=O)c3ccc[nH]3)[C@H](C)C[C@H]4C)nc2c1C(=O)O | 14.2% [setting not given] (active) |
| Oc1ccc2c3c1O[C@H]1c4[nH]c5ccccc5c4C[C@@]4(O)C(C2)N(CC2CC2)CCC314 (stereo not given in full) | 8.5% [setting not given] (active) |
| CC(NC(C)(C)C)C(=O)c1cccc(Cl)c1 (stereo not given) | 0.7% [setting not given] (active) |
| Cc1cccc(C)c1NC1=NCCCS1 | 0.2% [setting not given] (active) |
| CCCN1CC[C@@H]2c3cc(O)ccc3CC[C@@H]21 | -5.9% (inactive) |
| NCCc1ccc(O)cc1 | -0.2% [setting not given] (inactive) |
| CC(N)Cc1c[nH]c2ccc(OCc3cccs3)cc12 (stereo not given) | 0.1% [setting not given] (active) |
| CCCN1CCc2cccc3c2[C@H]1Cc1ccc(O)c(O)c1-3 | 25.2% (active) |
| O=[N+]([O-])c1ccc2nc(N3CCNCC3)ccc2c1 | 0.9% (active) |
| CC12NC(Cc3ccccc31)c1ccccc12 (stereo not given) | 1.2% [setting not given] (active) |
| CN1C(=O)CCS(=O)(=O)C1c1ccc(Cl)cc1 (stereo not given) | 4.6% (active) |
